# What was measured:
# Assay in all cases: DAPPL (digital affinity profiling via proximity ligation, sequencing); 10 mM Tris-HCl pH 7.5, 50 mM NaCl, 1 mM DTT, 4% glycerol, room temperature, 30 min; GST-TFs on glutathione beads, 16-mer random dsDNA library, 0.1% formaldehyde crosslink after washing; high values mean tight binding
# Conditions in all cases: protein: recombinant; tags: N-terminal GST; dsDNA, one strand shown
# FLI1 = molecular target: T1, FLI1 (Homo sapiens, UniProt Q01543 1-452)
# T1 sequence: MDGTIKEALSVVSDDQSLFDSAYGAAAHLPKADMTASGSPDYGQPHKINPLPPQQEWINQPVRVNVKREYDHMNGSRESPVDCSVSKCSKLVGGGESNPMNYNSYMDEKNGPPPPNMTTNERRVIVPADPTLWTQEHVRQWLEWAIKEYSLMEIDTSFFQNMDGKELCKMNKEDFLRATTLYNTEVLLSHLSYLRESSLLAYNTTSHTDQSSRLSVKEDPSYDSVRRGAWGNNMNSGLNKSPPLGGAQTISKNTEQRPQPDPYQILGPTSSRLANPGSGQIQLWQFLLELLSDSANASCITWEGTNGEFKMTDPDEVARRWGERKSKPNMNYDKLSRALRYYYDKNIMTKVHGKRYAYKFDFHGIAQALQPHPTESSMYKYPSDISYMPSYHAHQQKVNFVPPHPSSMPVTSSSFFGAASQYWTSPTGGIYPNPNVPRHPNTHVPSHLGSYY
# In short: (§1)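 Pools were built from human transcription factors expressed in yeast as GST fusions, captured on glutathione beads and DNA-barcoded, along with a tag-only sample. Incubation with 200 nmole of a 16-mer random double-stranded DNA library lasted 30 min at room temperature in Tris/NaCl/DTT/glycerol buffer, and was followed by washing, 0.1% formaldehyde crosslinking, proximity ligation, PCR amplification and Illumina NextSeq500 sequencing. Binding signal is the quotient of each hexamer's read frequency for a factor and its frequency for the tag-only sample.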
# ELK1 = molecular target: T2, ELK1 (Homo sapiens, UniProt P19419 1-428)
# T2 sequence: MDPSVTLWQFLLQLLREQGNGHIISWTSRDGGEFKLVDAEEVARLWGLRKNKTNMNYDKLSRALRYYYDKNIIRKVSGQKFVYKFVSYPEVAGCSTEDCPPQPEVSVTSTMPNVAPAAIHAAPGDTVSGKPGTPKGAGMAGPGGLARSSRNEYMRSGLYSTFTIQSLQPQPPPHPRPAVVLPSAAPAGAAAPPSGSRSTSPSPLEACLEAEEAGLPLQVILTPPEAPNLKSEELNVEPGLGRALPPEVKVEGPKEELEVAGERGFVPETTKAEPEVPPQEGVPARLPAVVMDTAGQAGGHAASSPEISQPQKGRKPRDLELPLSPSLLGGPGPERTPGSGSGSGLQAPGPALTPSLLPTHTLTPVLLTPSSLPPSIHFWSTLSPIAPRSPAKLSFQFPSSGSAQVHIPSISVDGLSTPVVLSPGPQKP
# In short: as §1
# GABPA = molecular target: T3, GABPA (Homo sapiens, UniProt Q06546 1-454)
# T3 sequence: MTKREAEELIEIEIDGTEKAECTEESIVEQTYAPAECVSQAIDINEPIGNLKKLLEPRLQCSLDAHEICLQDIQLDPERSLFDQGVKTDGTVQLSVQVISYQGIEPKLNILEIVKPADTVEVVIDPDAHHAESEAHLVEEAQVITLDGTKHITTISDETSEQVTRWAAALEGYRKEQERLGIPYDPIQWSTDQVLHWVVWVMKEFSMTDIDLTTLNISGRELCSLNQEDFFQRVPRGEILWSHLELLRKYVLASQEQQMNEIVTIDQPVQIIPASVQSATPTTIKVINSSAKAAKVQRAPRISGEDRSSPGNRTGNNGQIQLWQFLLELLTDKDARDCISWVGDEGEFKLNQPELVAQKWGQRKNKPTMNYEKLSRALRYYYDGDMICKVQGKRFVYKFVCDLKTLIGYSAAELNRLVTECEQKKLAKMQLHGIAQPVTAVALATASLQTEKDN
# In short: as §1
# ERG = molecular target: T4, ERG (Homo sapiens, UniProt P11308 1-479)
# T4 sequence: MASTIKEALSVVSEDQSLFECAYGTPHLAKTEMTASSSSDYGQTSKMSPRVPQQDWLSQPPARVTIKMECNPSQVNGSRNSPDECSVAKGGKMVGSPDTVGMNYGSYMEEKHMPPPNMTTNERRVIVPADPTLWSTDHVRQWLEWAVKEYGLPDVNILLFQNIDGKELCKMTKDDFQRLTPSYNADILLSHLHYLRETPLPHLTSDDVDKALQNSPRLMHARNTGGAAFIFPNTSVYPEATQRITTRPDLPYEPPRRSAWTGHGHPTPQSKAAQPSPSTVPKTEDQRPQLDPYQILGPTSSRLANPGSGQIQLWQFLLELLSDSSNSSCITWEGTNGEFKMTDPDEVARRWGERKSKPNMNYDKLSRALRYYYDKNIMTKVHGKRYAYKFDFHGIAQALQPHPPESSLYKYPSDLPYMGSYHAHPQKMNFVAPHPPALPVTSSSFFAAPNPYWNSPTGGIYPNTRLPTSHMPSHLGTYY
# In short: as §1
# ELF1 = ELF1 (Homo sapiens, UniProt P32519 1-619)
# In short: as §1
# EHF = molecular target: T5, EHF (Homo sapiens, UniProt Q9NZC4 1-300)
# T5 sequence: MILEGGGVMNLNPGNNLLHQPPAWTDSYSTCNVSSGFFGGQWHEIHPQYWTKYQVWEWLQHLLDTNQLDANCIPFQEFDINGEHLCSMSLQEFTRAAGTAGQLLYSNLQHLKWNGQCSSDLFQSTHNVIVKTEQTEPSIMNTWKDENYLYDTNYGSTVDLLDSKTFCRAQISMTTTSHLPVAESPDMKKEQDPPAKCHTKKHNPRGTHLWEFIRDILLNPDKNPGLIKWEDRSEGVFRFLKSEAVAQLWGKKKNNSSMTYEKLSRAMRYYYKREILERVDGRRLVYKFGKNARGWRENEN
# In short: as §1
# SPI1 = SPI1 (Homo sapiens, UniProt P17947 1-270)
# In short: as §1
# SPIB = SPIB (Homo sapiens, UniProt Q01892 1-262)
# In short: as §1
# FEV = molecular target: T6, FEV (Homo sapiens, UniProt Q99581 1-238)
# T6 sequence: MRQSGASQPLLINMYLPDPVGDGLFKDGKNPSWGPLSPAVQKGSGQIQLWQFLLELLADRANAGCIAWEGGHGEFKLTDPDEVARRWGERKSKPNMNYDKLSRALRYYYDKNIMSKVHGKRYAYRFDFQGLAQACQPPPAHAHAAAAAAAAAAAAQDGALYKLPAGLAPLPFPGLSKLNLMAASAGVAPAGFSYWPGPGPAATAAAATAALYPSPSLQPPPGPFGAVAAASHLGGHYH
# In short: as §1
# ETV5 = ETV5 (Homo sapiens, UniProt P41161 1-510)
# In short: as §1
# ELF4 = ELF4 (Homo sapiens, UniProt Q99607 1-663)
# In short: as §1
# ETV2 = molecular target: T7, ETV2 (Homo sapiens, UniProt O00321 1-342)
# T7 sequence: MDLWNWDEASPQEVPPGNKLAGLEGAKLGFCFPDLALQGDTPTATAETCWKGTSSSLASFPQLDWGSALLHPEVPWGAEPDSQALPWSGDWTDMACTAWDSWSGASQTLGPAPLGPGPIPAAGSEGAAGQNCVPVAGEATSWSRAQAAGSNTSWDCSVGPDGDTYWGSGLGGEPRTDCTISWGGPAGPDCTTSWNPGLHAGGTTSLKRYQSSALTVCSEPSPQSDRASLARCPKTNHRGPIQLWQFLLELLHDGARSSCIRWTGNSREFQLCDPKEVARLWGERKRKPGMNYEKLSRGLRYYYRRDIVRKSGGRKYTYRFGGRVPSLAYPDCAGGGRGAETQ
# In short: as §1
# ELF3 = molecular target: T8, ELF3 (Homo sapiens, UniProt P78545 1-371)
# T8 sequence: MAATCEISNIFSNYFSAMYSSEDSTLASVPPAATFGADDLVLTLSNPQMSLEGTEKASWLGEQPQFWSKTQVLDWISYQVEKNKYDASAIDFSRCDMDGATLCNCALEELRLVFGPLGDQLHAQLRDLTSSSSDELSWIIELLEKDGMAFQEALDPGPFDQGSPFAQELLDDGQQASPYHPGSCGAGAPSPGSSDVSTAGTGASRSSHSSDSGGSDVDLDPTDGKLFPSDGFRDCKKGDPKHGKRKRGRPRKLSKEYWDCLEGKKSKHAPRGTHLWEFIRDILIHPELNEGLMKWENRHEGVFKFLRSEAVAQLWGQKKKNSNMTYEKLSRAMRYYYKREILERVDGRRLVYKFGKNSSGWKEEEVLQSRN
# In short: as §1
# ETV1 = ETV1 (Homo sapiens, UniProt P50549 1-477)
# In short: as §1
# ERF = molecular target: T9, ERF (Homo sapiens, UniProt P50548 1-548)
# T9 sequence: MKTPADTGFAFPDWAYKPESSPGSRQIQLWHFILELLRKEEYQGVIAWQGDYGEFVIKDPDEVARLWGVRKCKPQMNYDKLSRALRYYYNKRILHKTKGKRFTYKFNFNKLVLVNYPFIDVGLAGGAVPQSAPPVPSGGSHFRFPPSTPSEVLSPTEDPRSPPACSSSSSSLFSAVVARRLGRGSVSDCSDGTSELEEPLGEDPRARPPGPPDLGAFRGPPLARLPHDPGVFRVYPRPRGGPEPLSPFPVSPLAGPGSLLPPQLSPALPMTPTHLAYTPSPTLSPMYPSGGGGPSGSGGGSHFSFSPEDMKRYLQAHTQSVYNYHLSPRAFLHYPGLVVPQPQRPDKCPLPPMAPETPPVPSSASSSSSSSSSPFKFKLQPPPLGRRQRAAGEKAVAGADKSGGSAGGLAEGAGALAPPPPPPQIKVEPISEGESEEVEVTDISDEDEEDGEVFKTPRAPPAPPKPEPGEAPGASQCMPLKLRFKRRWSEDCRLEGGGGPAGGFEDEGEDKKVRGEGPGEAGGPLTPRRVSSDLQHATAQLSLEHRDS
# In short: as §1
# ETV3L = molecular target: T10, ETV3L (Homo sapiens, UniProt Q6ZN32 1-361)
# T10 sequence: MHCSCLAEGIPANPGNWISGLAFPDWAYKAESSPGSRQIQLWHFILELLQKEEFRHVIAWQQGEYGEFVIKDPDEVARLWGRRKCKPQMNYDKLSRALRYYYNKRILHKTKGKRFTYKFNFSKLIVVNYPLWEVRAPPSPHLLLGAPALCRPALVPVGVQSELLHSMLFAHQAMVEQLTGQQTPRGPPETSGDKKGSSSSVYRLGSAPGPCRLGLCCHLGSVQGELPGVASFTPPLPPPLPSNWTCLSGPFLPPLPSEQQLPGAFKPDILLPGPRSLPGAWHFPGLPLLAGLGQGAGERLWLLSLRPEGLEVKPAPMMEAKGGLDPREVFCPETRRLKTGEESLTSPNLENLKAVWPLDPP
# In short: as §1
# ETS2 = molecular target: T11, ETS2 (Homo sapiens, UniProt P15036 1-469)
# T11 sequence: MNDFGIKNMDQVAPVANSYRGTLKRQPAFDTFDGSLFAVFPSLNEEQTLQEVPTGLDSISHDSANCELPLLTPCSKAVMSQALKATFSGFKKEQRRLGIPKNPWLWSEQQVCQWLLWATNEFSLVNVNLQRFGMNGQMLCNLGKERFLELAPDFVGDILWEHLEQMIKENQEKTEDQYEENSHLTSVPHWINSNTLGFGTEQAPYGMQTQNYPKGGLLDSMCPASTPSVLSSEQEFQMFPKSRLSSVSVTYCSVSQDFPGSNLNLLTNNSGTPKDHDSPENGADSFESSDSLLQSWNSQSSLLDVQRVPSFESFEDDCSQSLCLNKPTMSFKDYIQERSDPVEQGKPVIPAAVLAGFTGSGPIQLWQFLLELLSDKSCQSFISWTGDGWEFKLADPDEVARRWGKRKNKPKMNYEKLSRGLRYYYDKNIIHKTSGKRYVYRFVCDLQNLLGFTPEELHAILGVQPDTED
# In short: as §1
# ETV7 = molecular target: T12, ETV7 (Homo sapiens, UniProt Q9Y603 1-341)
# T12 sequence: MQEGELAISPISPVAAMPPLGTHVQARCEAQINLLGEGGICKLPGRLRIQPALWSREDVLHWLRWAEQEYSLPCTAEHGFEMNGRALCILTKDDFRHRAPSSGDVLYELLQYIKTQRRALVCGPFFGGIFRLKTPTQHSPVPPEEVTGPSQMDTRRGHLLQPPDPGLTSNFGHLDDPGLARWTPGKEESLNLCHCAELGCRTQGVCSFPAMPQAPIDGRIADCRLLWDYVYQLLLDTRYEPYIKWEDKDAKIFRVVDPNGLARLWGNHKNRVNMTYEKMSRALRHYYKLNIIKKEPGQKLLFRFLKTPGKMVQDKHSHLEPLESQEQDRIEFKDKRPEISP
# In short: as §1
# ETV3 = molecular target: T13, ETV3 (Homo sapiens, UniProt P41162-2 1-143)
# T13 sequence: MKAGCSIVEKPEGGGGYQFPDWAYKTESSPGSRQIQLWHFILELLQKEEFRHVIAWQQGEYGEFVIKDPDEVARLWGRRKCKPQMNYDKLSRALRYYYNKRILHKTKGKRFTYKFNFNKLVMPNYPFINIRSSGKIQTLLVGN
# In short: as §1
# ETV6 = ETV6 (Homo sapiens, UniProt P41212 1-452)
# In short: as §1
# Sequence of ETV6 (P41212 whole entry): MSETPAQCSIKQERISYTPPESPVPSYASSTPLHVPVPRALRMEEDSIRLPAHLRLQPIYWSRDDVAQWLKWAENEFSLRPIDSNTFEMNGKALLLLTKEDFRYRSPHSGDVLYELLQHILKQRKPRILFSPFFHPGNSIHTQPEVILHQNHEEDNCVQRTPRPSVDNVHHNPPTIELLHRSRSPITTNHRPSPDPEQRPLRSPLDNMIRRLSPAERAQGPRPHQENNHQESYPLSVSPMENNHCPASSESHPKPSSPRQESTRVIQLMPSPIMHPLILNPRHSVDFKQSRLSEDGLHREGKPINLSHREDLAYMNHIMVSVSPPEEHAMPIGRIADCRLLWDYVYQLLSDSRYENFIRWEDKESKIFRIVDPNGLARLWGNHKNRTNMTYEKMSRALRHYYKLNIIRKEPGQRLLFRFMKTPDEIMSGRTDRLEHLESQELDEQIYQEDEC
# Sequence of SPIB (Q01892 whole entry): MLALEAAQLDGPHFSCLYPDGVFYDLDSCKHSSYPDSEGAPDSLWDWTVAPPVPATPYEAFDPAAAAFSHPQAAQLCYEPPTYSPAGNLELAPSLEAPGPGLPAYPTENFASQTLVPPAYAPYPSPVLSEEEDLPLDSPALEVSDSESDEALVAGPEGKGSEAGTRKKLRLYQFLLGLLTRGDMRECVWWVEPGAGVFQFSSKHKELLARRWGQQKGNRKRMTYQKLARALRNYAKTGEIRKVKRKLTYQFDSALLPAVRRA
# Sequence of ETV1 (P50549 whole entry): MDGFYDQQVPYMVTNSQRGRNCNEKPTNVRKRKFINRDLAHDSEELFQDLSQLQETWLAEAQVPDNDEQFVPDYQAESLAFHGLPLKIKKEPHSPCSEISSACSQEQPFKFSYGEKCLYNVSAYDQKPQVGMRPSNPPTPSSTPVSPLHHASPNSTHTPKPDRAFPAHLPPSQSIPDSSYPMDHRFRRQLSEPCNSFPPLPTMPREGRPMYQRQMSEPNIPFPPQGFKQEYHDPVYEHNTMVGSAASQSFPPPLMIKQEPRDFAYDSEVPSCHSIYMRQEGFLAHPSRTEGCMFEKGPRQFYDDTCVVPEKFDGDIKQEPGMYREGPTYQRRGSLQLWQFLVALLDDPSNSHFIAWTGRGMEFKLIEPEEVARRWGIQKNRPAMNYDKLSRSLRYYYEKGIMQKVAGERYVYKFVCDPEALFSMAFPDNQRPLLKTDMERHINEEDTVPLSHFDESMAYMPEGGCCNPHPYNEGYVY
# Sequence of ELF1 (P32519 whole entry): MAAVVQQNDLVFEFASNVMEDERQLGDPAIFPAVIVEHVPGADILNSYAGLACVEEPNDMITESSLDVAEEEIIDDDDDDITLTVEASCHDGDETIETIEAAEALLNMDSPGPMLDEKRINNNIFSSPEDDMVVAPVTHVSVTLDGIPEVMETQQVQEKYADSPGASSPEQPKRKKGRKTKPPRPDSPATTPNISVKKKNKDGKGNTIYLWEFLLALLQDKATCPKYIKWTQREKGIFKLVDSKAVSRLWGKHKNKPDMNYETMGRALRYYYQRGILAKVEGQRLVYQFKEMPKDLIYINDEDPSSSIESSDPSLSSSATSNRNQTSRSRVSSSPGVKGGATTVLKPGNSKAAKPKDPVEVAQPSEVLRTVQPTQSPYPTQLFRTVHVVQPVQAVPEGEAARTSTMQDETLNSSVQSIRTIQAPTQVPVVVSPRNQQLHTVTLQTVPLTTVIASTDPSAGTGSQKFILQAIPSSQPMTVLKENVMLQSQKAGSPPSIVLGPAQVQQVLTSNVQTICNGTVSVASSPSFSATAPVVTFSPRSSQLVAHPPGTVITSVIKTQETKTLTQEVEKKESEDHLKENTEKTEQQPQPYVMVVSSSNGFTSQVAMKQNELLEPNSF
# Sequence of ELF4 (Q99607 whole entry): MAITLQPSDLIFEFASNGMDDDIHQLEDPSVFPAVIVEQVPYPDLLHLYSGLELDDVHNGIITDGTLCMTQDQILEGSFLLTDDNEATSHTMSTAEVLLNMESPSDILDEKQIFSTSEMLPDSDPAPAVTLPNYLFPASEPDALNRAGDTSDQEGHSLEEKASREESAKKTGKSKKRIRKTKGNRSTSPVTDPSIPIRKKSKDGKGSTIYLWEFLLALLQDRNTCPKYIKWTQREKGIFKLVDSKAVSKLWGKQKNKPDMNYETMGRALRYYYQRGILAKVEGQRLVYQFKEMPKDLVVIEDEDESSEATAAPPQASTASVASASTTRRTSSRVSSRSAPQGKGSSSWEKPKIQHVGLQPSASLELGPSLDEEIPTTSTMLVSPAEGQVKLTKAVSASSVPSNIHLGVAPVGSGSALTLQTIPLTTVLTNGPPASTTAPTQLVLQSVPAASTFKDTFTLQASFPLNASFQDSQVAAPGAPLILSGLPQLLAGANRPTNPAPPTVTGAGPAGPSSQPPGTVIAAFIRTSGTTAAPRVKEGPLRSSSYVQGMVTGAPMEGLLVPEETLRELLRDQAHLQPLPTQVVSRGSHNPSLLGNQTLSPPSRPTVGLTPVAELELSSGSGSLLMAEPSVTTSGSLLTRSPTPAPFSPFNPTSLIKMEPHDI
# Sequence of ETV5 (P41161 whole entry): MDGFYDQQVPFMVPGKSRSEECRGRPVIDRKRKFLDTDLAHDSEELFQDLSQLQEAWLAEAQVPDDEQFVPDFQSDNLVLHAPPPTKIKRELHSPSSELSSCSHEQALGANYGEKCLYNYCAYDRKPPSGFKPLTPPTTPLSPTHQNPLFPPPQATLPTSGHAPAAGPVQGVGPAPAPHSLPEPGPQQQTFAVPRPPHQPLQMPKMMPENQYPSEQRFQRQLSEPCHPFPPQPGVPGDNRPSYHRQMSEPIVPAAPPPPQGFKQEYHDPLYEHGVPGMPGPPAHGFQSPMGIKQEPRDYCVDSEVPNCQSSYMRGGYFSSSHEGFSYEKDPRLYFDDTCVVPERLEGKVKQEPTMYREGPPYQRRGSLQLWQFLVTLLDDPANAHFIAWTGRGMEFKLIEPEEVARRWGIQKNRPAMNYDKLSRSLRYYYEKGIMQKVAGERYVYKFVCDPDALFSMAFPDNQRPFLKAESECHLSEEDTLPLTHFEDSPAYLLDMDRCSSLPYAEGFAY
sequence,measurement,setting,value
GCCTGC,binding signal,FLI1,"1.03 fold enrichment (6-mer frequency, TF over GST control)"
same,binding signal,ELK1,"1.13 fold enrichment (6-mer frequency, TF over GST control)"
same,binding signal,GABPA,"1.07 fold enrichment (6-mer frequency, TF over GST control)"
same,binding signal,ERG,"1.03 fold enrichment (6-mer frequency, TF over GST control)"
same,binding signal,ELF1,"1.13 fold enrichment (6-mer frequency, TF over GST control)"
same,binding signal,EHF,"1.19 fold enrichment (6-mer frequency, TF over GST control)"
same,binding signal,SPI1,"1.06 fold enrichment (6-mer frequency, TF over GST control)"
same,binding signal,SPIB,"1.18 fold enrichment (6-mer frequency, TF over GST control)"
same,binding signal,FEV,"1.11 fold enrichment (6-mer frequency, TF over GST control)"
same,binding signal,ETV5,"1.05 fold enrichment (6-mer frequency, TF over GST control)"
same,binding signal,ELF4,"1.06 fold enrichment (6-mer frequency, TF over GST control)"
same,binding signal,ETV2,"1.15 fold enrichment (6-mer frequency, TF over GST control)"
same,binding signal,ELF3,"1.13 fold enrichment (6-mer frequency, TF over GST control)"
same,binding signal,ETV1,"1.18 fold enrichment (6-mer frequency, TF over GST control)"
same,binding signal,ERF,"1.05 fold enrichment (6-mer frequency, TF over GST control)"
same,binding signal,ETV3L,"1.17 fold enrichment (6-mer frequency, TF over GST control)"
same,binding signal,ETS2,"1.05 fold enrichment (6-mer frequency, TF over GST control)"
same,binding signal,ETV7,"1.13 fold enrichment (6-mer frequency, TF over GST control)"
same,binding signal,ETV3,"1.03 fold enrichment (6-mer frequency, TF over GST control)"
same,binding signal,ETV6,"1.05 fold enrichment (6-mer frequency, TF over GST control)"

# — article PMC7862700, “An all-to-all approach to the identification of sequence-specific readers for epigenetic DNA modifications on cytosine”
